Test results reported in PubChem BioAssay (NCATS).
Results filed as inconclusive are left out. Calls of active or inactive are those of the source. Calls come from the whole dose curve; as a rule, active = well fitted inhibition curve with a large enough effect; inconclusive = small, poorly fitted or top-dose-only effect; inactive = no such curve, though single readings can be large or run the other way.

Molecular target: Cytochrome P450 2D6 (Homo sapiens) (UniProt P10635)
Assay: qHTS Assay for Inhibitors and Substrates of Cytochrome P450 2D6 (AID 891); note: nearly all actives have a fitted effect of over 60% in size
Conditions: recombinant CYP2D6, luciferin-ME EGE luminescence; series mostly up to 57.1 µM
In short: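 Luminescent read-out of luciferin formed by 5 nM human CYP2D6 demethylating 30 uM Luciferin-ME EGE (Km level) over 60 min at room temperature after NADPH regeneration addition. Data normalized to full inhibition by 1.43 uM quinidine.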
Potency is the fitted concentration of half-maximal effect.

Cytochrome P450 2D6 (Homo sapiens), sequence (P10635 whole entry, looked up): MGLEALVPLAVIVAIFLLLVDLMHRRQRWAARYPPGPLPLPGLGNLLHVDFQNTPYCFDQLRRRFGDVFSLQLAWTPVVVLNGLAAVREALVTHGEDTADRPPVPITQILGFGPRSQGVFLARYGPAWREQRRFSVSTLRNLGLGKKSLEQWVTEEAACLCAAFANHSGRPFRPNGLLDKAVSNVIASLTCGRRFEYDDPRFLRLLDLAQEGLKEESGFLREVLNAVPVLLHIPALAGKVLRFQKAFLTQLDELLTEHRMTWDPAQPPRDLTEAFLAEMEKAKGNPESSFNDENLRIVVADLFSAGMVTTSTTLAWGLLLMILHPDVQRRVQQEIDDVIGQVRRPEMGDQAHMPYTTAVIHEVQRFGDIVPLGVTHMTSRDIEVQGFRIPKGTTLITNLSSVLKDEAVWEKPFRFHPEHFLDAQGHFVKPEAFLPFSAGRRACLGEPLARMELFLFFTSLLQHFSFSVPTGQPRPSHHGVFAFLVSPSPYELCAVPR

Row | SMILES | Potency
1 | CN(C)C(=O)c1ccc(-c2cncnc2N2CCNCC2)cc1 | 7.94 µM (active)
2 | CN(C)Cc1ccccc1-c1cc(NC2CC2)ncn1 | 0.0398 µM (active)
3 | CCNc1ncc2nc(C)c(=O)n(-c3ccc(OC)cc3)c2n1 | inactive
4 | c1cncc(CNc2nc(-c3ccoc3)nc3ccccc23)c1 | 5.01 µM (active)
5 | CNc1ccnc(-c2ccccc2CN(C)C)n1 | 0.0398 µM (active)
6 | CC(=O)NCCNc1nc(-c2ccccc2C(F)(F)F)nc2ccccc12 | 3.98 µM (active)
7 | Cc1cccc(CNc2ccnc(-c3cccnc3)n2)c1 | 0.631 µM (active)
8 | COc1cccc(-c2nccc(-n3ccnc3)n2)c1 | 7.94 µM (active)
9 | Cc1cccc(CNc2ncncc2-c2ccc3c(c2)OCO3)c1 | 6.31 µM (active)
10 | CN(C)Cc1ccccc1-c1nc(N2CCOCC2)c2ccccc2n1 | 7.94 µM (active)
11 | CN(C)c1ccc(-c2cc(-n3ccnc3)ncn2)cc1 | 7.94 µM (active)
12 | Clc1ccccc1-c1nccc(-n2ccnc2)n1 | 7.94 µM (active)
